22 sequences from the supplement of paper PMC6555819 can be followed below.

The subject of the test is FXR:RXRa (NR concentration 270 nM, RXRa partner concentration 90 nM). Nature of the test: PBM binding z-score (relative to random genomic background probes); higher = stronger binding; sequences stand for … in GC…GCGATTGACAGCGTAGAATGAAGG
Summed up: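 Probes were double-stranded and carried 34-nt variable regions with direct-repeat seeds, single-nucleotide variants, half-site ablations and random human genomic background sequences, printed on custom Agilent 4×180K protein-binding microarrays. Arrays were incubated 1 h with ligand-free nuclear receptor dimers in PBS pH 7.4, 2% milk, 0.02% Triton X-100, 1 mM DTT, 0.2 mg/mL BSA and 0.4 mg/ml salmon testes DNA. Antibodies against each partner (one per run) detected binding, and scanned fluorescence was regression-normalized. Binding z-scores use the random background probes as reference.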
Sequence TCTTGCAGATCAAAGGTTAAGAAAGCCGAAGCCT came in with a PBM binding z-score of 1.5. As for CCGAGTGGGTTATGGGGCATTCAGGCAACGGTGA, the figure is 0.128. The result for ATCTCTAGGTAAAGTTCACTGAAAGATCGATAGA reads 2.15; that for TGAATGAGGTGATAAGATCAGGGAACGTTGCAAA, 0.365; that for AGCATGAGGTTATACGTAGATCAGGGAAGAAAGT, 1.93. In turn, AGTCGAAGTTCAGGACGAGGTAACGTAAAGCACG returned a PBM binding z-score of 1.05. The result for CCGACTGGGACATAAGGTTACCATAAGCCAGCCC reads 0.338.

Turning to ATACCAAGGTGGTCGTGAGGTCGTTGATACTAAC, the PBM binding z-score amounted to 1.49. Take AAAATGAGGTTATTAAGATCAGGGAATTGCGGTC: the PBM binding z-score came out at 1.95. As for GCTGCTAGGTCAGTTTGGTCAGCTAACGGGTACG, the figure is 1.08; as for TCATGTAGGTAAAGGTGAAAGTCGAACGATATGA, 1.05; as for CAAACTAGTTCACCGGAAGGTCAAAGTCCGCATG, 4.43. As for CGTCCAAGTTCAGAGAGGTCAGTGAATGCCGAGT, the figure is 3.32. CCTCGGAGGACTACAGGAGGTCAGAGCTGCCAGA had a PBM binding z-score of 0.709.

On to TGAATGAGGTTATAAGCTCAGGGAACGTTGCAAA, for which the PBM binding z-score came to 1.24. With CGTCCAAGTTCAGCAGGTCAGTGAAAGCGACGTG, the PBM binding z-score came out at 2.28.

AATGCAGGGTCACTAGGCCAGAGTAGGTACGAAT registered a PBM binding z-score of 6.22.

TAGTCTAGGTCATGGGCCAGTATACCACGCGAAC showed a PBM binding z-score of 4.42. CGAACTGGGTCATTGACAGGACAGTGAATAGTAA yielded a PBM binding z-score of 3.16.

In turn, AGAACGACGGCACGCTGAGTTGATAGCAGAGTAG showed a PBM binding z-score of -0.194. In turn, TAGCCTACGTCAGATCGGGCCAGTATACGCTATA came in with a PBM binding z-score of -0.48. For TAAGACAGGTGAAGGTAACTCAGGTACGCAGTCG, the PBM binding z-score was 0.669.
